Where a chain is given by its changes, count along the chain named. Whole data set: some 5,800 sequences, median “enrichment r” near 0.54, cut for the highest 2% near 16. The entries come from a sample that favours the highest values as a whole.
B1: ENSG00000070961:be:win_1201|CDS|ENSG00000070961|bound_else_gene|NA|bound_elsewhere_windowed (ssRNA)
RNA: GGGAGUUCUACAGUCCGACGAUCAAAAGACCAUGGCUUGCUGAGUGCACACCAAUUUAUAUACAAUACUUUGUGAAGUUCUUCAUUAUUGGAGUUACAGUUUUAGUGGUCGCAGUGCCAGAAGGUCUUCCACUUGCAGUCACGCAACAGAGGAUUGAGCAUCA
B2: chr5:150401636:150402250:-|three_prime_utr|ENSG00000019582|control|control|control (ssRNA)
RNA: GGGAGUUCUACAGUCCGACGAUCCUGCUGCCCAAUCUCCAUCUGUCAACAGGGGCGUGAGGUCCCAGGAAGUGGCCAAAAGCUAGACAGAUCCCCGUUCCUGACAUCACAGCAGCCUCCAACACAAGGCUCCAAGACCUAGGCCAACAGAGGAUUGAGCAUCA
B3: chr5:40972473:40972581:+|CDS|ENSG00000112936|unk|FALSE|unique (ssRNA)
RNA: GGGAGUUCUACAGUCCGACGAUCAAAACCUUUCUACACAGUUGGUGAGAAGGUGACUGUUUCCUGUUCAGGUGGCAUGUCCUUAGAAGGUCCUUCAGCAUUUCUCUGUGGCUCCAGCCUUAAGUGGAGUCCUGAGAUGAAGAACAACAGAGGAUUGAGCAUCA
B4: ENSG00000096070:stop:overlap|stop_codon|ENSG00000096070|stop_codon|NA|stop_codon (ssRNA)
RNA: GGGAGUUCUACAGUCCGACGAUCAGAAGGAUCCUGCACACAUCUUCGCAGAACCAGUCAACUUGAGUGAGGUUUUAUAUGUUUAGGUUCCAGAUUACCUGGAAUUCAUAUCCAAGCCAAUGGAUUUUUCUACUAUGAGGCGGACAACAGAGGAUUGAGCAUCA
B5: chr16:3436009:3436110:-|3pUTR|ENSG00000167981|unk|FALSE|unique (ssRNA)
RNA: GGGAGUUCUACAGUCCGACGAUCAUUAAAAUGAAGGCUCUUGCUAAAGUUAUUUUAAUUUUGUUUACGUAGUUUCUGACUUUUAGAAGGAGGAGAAUUUAUUUAUAUUUUGCCAGUUCUGCAGACAUAUCUAGGAAAGUAAAUCAACAGAGGAUUGAGCAUCA
B6: chr1:183143318:183143419:+|3pUTR|ENSG00000135862|msi1|FALSE|unique (ssRNA)
RNA: GGGAGUUCUACAGUCCGACGAUCACAUCCUGUGCCAAAGGUAUUGGUCAUUUAGAAUGUCGGUAGCCAUCCAUCAGUGCUUUUAGUUAUUAUGAGUGUAGGACACUGAGCCAUCCGUGGGUCAGGAUGCAAUUAUUUAUAAAACAACAGAGGAUUGAGCAUCA
B7: chr1:16124349:16124452:-|3pUTR|ENSG00000142627|msi1|FALSE|unique (ssRNA)
RNA: GGGAGUUCUACAGUCCGACGAUCUUUGUUUUGUUGGACAUUUUUUUCGAAUCUUAAUUUAUUAUUUUUUUUAUAUUUAUUGUUAGAAAAUGACUUAUUUCUGCUCUGGAAUAAAGUUGCAGAUGAUUCAAACCGAUCUUGGCUCAACAGAGGAUUGAGCAUCA
B8: ENSG00000070961:be:win_4051|3pUTR|ENSG00000070961|bound_else_gene|NA|bound_elsewhere_windowed (ssRNA)
RNA: GGGAGUUCUACAGUCCGACGAUCAUUUCUGCUGUUGGCUGUUAAUAAUUUGGAUUAUUUAUGUUUAUAAAUGAUACAGAUCUGUUUACAAGGUUUGUAGAUACUUUUUUUGUUCCUGUUCAUAGAUGGGAAGCUUCCUUAUAACAACAGAGGAUUGAGCAUCA
B9: chr16:3436009:3436110:-|3pUTR|ENSG00000167981|unk|total|mutant (ssRNA)
RNA: B5 RNA with U69C, A70C, U83C, A84C, U131C, A132C
B10: chr15:67202635:67202736:-|3pUTR|ENSG00000103591|msi1|total|mutant (ssRNA)
RNA: GGGAGUUCUACAGUCCGACGAUCUGCCAAAAUUGCCCUUAUCAUGUUGGCUGCCUGACUUGUUUACCGGGUCCCCUUAAUUUCCGUUUUCCGCCGGAGGUUAAGGAGAAAUCUUUUUUUUCCUCAGUAUAUUGUAAGAGAGUGCAACAGAGGAUUGAGCAUCA
B11: chr6:1612588:1612689:+|3pUTR|ENSG00000054598|msi1|FALSE|unique (ssRNA)
RNA: GGGAGUUCUACAGUCCGACGAUCUUUAUUCAUGGACUUGUUUUAAAAUGUAAAUUGCAACAUAGUAAUUUAUUUUUAAUUUGUAGUUGGAUGUCGUGGACCAAACGCCAGAAAGUGUUCCCAAAACCUGACGUUAAAUUGCCUCAACAGAGGAUUGAGCAUCA
B12: chr15:67202635:67202736:-|3pUTR|ENSG00000103591|msi1|FALSE|unique (ssRNA)
RNA: B10 RNA with C66U, C67A, C83U, C84A, C90U, C91A, C93U, C94A

The binders below were run against MSI1 full-length (mouse, UniProt Q61474 1-362) (assay: nsRBNS (natural sequence RNA bind-n-seq); RBNS binding buffer (assumed for nsRBNS): 25 mM Tris pH 7.5, 150 mM KCl, 3 mM MgCl2, 0.01% Triton X-100, 500 ug/ml BSA, 20 U/ml SUPERase-In, 4 C; UNK is unkempt and MSI1 is Musashi-1; names of the RNAs are library labels; protein concentration not given here; high values mean tight binding).
Chain of MSI1 full-length (Q61474 whole entry): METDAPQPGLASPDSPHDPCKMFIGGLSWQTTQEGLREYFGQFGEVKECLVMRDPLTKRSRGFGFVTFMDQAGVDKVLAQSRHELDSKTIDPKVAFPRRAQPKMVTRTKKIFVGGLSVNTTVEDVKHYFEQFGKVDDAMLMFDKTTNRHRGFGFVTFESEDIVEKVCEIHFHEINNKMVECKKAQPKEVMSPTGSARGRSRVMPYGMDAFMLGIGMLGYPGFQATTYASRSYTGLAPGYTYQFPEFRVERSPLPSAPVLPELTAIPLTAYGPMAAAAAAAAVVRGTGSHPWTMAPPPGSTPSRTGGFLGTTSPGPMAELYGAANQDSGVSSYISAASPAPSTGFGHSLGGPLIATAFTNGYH

Binder	binding signal [enrichment R]
B1	1.51
B2	0.462
B3	0.339
B4	0.383
B5	19.1
B6	34.2
B7	4.58
B8	1.02
B9	0.68
B10	0.438
B11	0.311
B12	32.9

From article PMC12136788
